Measurements: PubChem BioAssay (NCI)
This is part of a sample that, as a whole, favours compounds with a hit. Of some 79,000 tested, about 15% had one in any assay. Activity calls are given as the source filed them. Rule as the data show it: active = growth inhibition above about 70%; inactive = the rest.

How the values were obtained:
[1] = NCI Yeast Anticancer Drug Screen. Data for the rad52 strain (AID 147);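 also: 0% = growth of vehicle-treated control cultures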; details: S. cerevisiae rad52 mutant growth inhibition, active compounds read high
Summary of the method: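 Here a repair-compromised yeast strain receives each compound; its growth is then quantified and normalised to vehicle-only controls.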

[2] = NCI Yeast Anticancer Drug Screen. Data for the wt1 strain (AID 149);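 also: 0% = growth of vehicle-treated wt1 cultures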; details: S. cerevisiae wt1 strain (SPY 50644) growth inhibition, active compounds read high
Summary of the method: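 wt1 yeast, compound-treated; % growth inhibition vs vehicle control.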

[3] = NCI Yeast Anticancer Drug Screen. Data for the rad50EPP+ strain (AID 151);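 also: 0% = growth of vehicle-treated control cultures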; details: S. cerevisiae rad50 mutant strain, active compounds read high
Summary of the method: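 Read-out is yeast growth inhibition relative to vehicle; cells used were the rad50EPP+ strain.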

[4] = NCI Yeast Anticancer Drug Screen. Data for the rad50 strain (AID 155);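 also: 0% = growth of vehicle-only cultures of the same strain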; details: S. cerevisiae rad50 strain growth inhibition, active compounds read high
Summary of the method: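 Genetically altered yeast (DNA repair pathway); compound treatment; growth inhibition vs vehicle ctrl.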

[5] = NCI Yeast Anticancer Drug Screen. Data for the mec2-1 strain (AID 157); details: S. cerevisiae mec2-1 strain, active compounds read high
Summary of the method: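 Using mec2-1 yeast: add compound, measure growth, express inhibition versus vehicle-treated cultures.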

[6] = NCI Yeast Anticancer Drug Screen. Data for the rad14 strain (AID 159);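 also: 0% = growth of vehicle-treated control cultures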; details: S. cerevisiae rad14 strain growth inhibition, active compounds read high
Summary of the method: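 Test compounds were applied to a repair-deficient yeast strain. Its growth was then compared with that of cultures given vehicle alone, and inhibition was expressed relative to those controls.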

[7] = NCI Yeast Anticancer Drug Screen. Data for the sgs1 mgt1 strain (AID 161);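 also: 0% = growth of cultures given vehicle only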; details: S. cerevisiae sgs1 mgt1 strain, active compounds read high
Summary of the method: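 This yeast growth screen uses a strain with defined DNA-repair lesions; compound-treated growth is compared with vehicle-treated growth.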

[8] = NCI Yeast Anticancer Drug Screen. Data for the CLN2oe strain (AID 163);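 also: 0% = growth of vehicle-only control cultures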; details: S. cerevisiae CLN2oe strain, active compounds read high
Summary of the method: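 Whole-cell yeast growth assay. A strain engineered for altered cell-cycle control received compound, and inhibition relative to vehicle-treated cultures was recorded.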

[9] = NCI Yeast Anticancer Drug Screen. Data for the cln2 rad14 strain (AID 165);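 also: 0% = growth equal to vehicle treated cultures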; details: S. cerevisiae cln2 rad14 strain, active compounds read high
Summary of the method: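 Yeast strain cln2 rad14, bearing defects in cell cycle control and DNA repair, serves as the test system; values reflect growth inhibition compared with vehicle.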

[10] = NCI Yeast Anticancer Drug Screen. Data for the bub3 strain (AID 167); details: S. cerevisiae bub3 mutant strain, active compounds read high
Summary of the method: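 Yeast carrying a defined mutation is treated with each compound, and growth is compared with that of vehicle-exposed cells to give inhibition.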

[11] = NCI Yeast Anticancer Drug Screen. Data for the wt2 strain (AID 169);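 also: 0% = growth of vehicle-treated yeast cultures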; details: S. cerevisiae wt2 strain growth inhibition, active compounds read high
Summary of the method: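 Treated yeast vs. vehicle-treated yeast: growth inhibition determined.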

[12] = NCI Yeast Anticancer Drug Screen. Data for the sgs1 strain (AID 173);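 also: 0% = growth of vehicle-only control cultures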; details: S. cerevisiae sgs1 mutant, active compounds read high
Summary of the method: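 A genetically defined yeast mutant is incubated with the test compound, and its growth is compared to that of the same strain given vehicle.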

[13] = NCI Yeast Anticancer Drug Screen. Data for the mlh1 rad18 strain (AID 175); details: S. cerevisiae mlh1 rad18 strain growth inhibition, active compounds read high
Summary of the method: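 Steps: expose repair-defective yeast to compound; measure growth; express inhibition against vehicle-treated controls.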

[14] = NCI Yeast Anticancer Drug Screen. Data for the rad18 strain (AID 177); details: S. cerevisiae rad18 mutant growth inhibition, active compounds read high
Summary of the method: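 Measured value is growth inhibition of a yeast strain bearing a DNA repair alteration, referenced to vehicle-treated cells.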

[15] = at 5.0 µM (retest, dose inferred, filed as 0.5)
[16] = at 50.0 µM (retest, dose inferred, filed as 5.0)

Measured: growth inhibition

[N-]=[N+]=NC(c1ccccc1)(c1ccccc1)c1ccccc1
active: [1]; at 100.0 µM 94% | [2]; at 100.0 µM 88% | [4]; [15] 100% | [4]; [16] 98% | [4]; at 50.0 µM 85% | [4]; at 100.0 µM 92% | [5]; [15] 99% | [5]; [16] 98% | [5]; at 50.0 µM 80.8% | [5]; at 100.0 µM 95% | [6]; at 100.0 µM 94% | [7]; [16] 84% | [7]; at 50.0 µM 87.7% | [8]; at 100.0 µM 78% | [9]; [16] 89% | [9]; at 50.0 µM 80.5% | [10]; [16] 79% | [10]; at 50.0 µM 87.8% | [10]; at 100.0 µM 86% | [11]; at 100.0 µM 89% | [12]; at 100.0 µM 87% | [13]; [15] 100% | [13]; [16] 99% | [13]; at 50.0 µM 84.1% | [14]; at 100.0 µM 87%
inactive: [1]; at 1.2 µM 8% | [1]; at 3.7 µM 6% | [1]; at 11.0 µM 9% | [1]; at 33.0 µM 29% | [2]; at 1.2 µM 15% | [2]; at 3.7 µM 12% | [2]; at 11.0 µM -6% | [2]; at 33.0 µM 32% | [3]; at 1.2 µM 9% | [3]; at 3.7 µM 15% | [3]; at 11.0 µM 11% | [3]; at 33.0 µM 21% | [3]; at 100.0 µM 28% | [4]; at 1.2 µM 14% | [4]; at 3.7 µM 22% | [4]; at 11.0 µM 6% | [4]; at 33.0 µM 40% | [5]; at 1.2 µM 12% | [5]; at 3.7 µM 11% | [5]; at 11.0 µM 13% | [5]; at 33.0 µM 32% | [6]; at 1.2 µM -9% | [6]; at 3.7 µM 1% | [6]; at 11.0 µM -4% | [6]; at 33.0 µM 24% | [7]; [15] -4% | [8]; at 1.2 µM 29% | [8]; at 3.7 µM 23% | [8]; at 11.0 µM 20% | [8]; at 33.0 µM 26% | [9]; [15] 17% | [10]; at 1.2 µM 3% | [10]; at 3.7 µM -17% | [10]; [15] 12% | [10]; at 11.0 µM -16% | [10]; at 33.0 µM 27% | [11]; at 1.2 µM -14% | [11]; at 3.7 µM -9% | [11]; at 11.0 µM -11% | [11]; at 33.0 µM 16% | [12]; at 1.2 µM 0% | [12]; at 3.7 µM -15% | [12]; at 11.0 µM -8% | [12]; at 33.0 µM 66% | [14]; at 1.2 µM 10% | [14]; at 3.7 µM 6% | [14]; at 11.0 µM 14% | [14]; at 33.0 µM 37%
